Bioassay records (PubChem BioAssay)
Only some compounds are listed: those with a hit (about 3% of all), similar ones and a draw of the others.
GDH-TPI counter: GDH-TPI coupled enzyme inhibition counter-screen; inhibition, % at 4.8 µM; 360,000 tested, 1.2% active; GDH-TPI coupled enzyme counterscreen, NADH absorbance; AID 588335; in the data active = inhibition above about 30%
BioA inh: inhibitors of Mycobacterium tuberculosis BioA enzyme. inhibition, % at 9.99 µM. purified M. tuberculosis BioA enzyme, plate reader. 360,000 tested, 0.096% active; in the data active = inhibition above about 40%
Mtb FBA inh: inhibitors of M. tuberculosis fructose-bisphosphate aldolase; P9WQA3; purified M. tuberculosis FBA, fluorescence read-out; inhibition, % at 1 µM; 360,000 tested, 2.3% active; in the data active = inhibition above about 27%
Target sequence (P9WQA3 whole entry, looked up): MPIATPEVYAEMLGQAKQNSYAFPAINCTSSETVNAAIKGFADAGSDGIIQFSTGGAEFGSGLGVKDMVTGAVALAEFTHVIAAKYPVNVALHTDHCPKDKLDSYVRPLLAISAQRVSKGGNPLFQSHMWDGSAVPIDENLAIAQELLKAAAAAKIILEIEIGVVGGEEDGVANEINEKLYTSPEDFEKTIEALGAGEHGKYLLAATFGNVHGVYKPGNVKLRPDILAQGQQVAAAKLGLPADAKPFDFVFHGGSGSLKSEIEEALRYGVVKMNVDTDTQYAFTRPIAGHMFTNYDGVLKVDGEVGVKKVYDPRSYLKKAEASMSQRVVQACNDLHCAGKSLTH
Vc quorum ag: quorum light induction in luxS cqsA deficient V. cholerae | V. cholerae BH1578 lux reporter, luminescence, 6 h | activation, % at 18.7 µM | 350,000 tested, 0.16% active | AID 588436; in the data active = activation mostly above about 9.7%, no sharp cut-off
Hits are given with their value; . = inactive; / = no result given; + = active, no number.

SMILES	GDH-TPI counter	BioA inh	Mtb FBA inh	Vc quorum ag
CCc1ccc(S(=O)(=O)c2n[nH]n3c2nc(=O)c2ccccc23)cc1	.	.	.	.
O=c1[nH]cnc2c1nnn2Cc1ccccc1	.	.	.	.
O=C(N/N=C/c1ccc(OC(=O)c2ccco2)cc1)c1ccc[n+]([O-])c1	36.2	.	.	.
Cc1ccc(NC(=O)CSCC(=O)OCc2cc(=O)oc3cc(O)ccc23)c(C)c1	.	.	118.5	.
C/C=C/c1ccc2c(c1)O[C@H](CN(C)C)[C@@H](C)CN([C@H](C)CO)S2(=O)=O	/	.	/	/
O=c1[nH]c(-[n+]2ccccc2)c(/C=N/N=C(\[O-])c2ccccc2)s1	57	/	.	.
CC(C)NC(=O)Nc1cccc2c1O[C@@H](CN(C)S(C)(=O)=O)[C@H](C)CN([C@H](C)CO)C2=O	/	.	/	/
CCCCCCSc1cc(-c2nc3cc(C)ccn3c2NC2CCCCC2)ccc1OC	.	.	.	.
COc1cccc(/C=C/C(=O)NCc2ccc(S(N)(=O)=O)cc2)c1	.	.	28	.
CCNC(=O)N1Cc2ccccc2-n2nncc2C1	.	.	.	.
COc1cc(C(=O)N/N=C/c2sc(=O)n(-c3ccccc3)c2Cl)cc(OC)c1OC	45.6	.	.	.
CC1(C)CC(=O)C(C=Nc2ccc3cn[nH]c3c2)=C(O)C1	39	.	.	.
O=C1/C(=C/c2cccnc2)CC/C1=C\c1cccnc1	53.8	.	.	.
COc1ccccc1/C=N/NC(=O)c1nnn(-c2nonc2N)c1-c1ccccc1	.	.	.	.
CC1(C(=O)NCc2ccccc2)Cc2c(-c3ccc(C(N)=O)cc3)ccnc2O1 (configuration not stated)	.	.	.	.
O=C1OCCN1C(=O)[C@H]1[C@H](c2ccc(Cl)cc2)C(c2ccccc2)=NN1c1ccc(Br)cc1	.	.	34	.
COc1ccc(/C=C/C(=O)NC(=S)NNC(=O)[C@H]2C[C@@H]2c2ccccc2)cc1OC	44	.	.	.
O=C1NC(=O)/C(=C\c2ccc(Oc3ccc([N+](=O)[O-])cn3)cc2)S1	35	/	.	.
O=C(Nc1ccccc1OC(F)F)c1ccccc1	.	.	.	.
Cc1cc[n+](-c2[nH]c(=O)sc2/C=N/N=C(\[O-])c2ccncc2)cc1C	35	.	.	.
COc1ccc(/C(O)=C2\C(=O)C(=O)N(Cc3ccco3)C2c2cc(OC)ccc2OC)cc1 (configuration not stated)	40.0	/	.	.
O=C1NC(=S)N/C1=C/c1cccnc1	45.0	.	.	.
O=c1[nH]c(-c2ccccn2)cc2ccccc12	.	/	121	.
O=C1C(=O)N(CCO)C(c2ccc(Br)cc2)/C1=C(\O)c1ccccc1 (configuration not stated)	33	.	.	.
O=C(O)c1ccc(C=NN2CCCCCC2)cc1	36	.	.	.
SMILES	GDH-TPI counter	BioA inh	Mtb FBA inh	Vc quorum ag
CNC(=O)C[C@H]1CC[C@H]2[C@@H](COc3ccc(NC(=O)c4cccs4)cc3C(=O)N2C)O1	/	.	/	/
CN(C)c1ccc(/C=N/NC(=O)C(=O)N2CCCCCC2)cc1	35.5	.	.	.
O=c1c2ccccc2nc2n1CCc1c-2[nH]c2ccccc12	.	.	.	.
O=c1c2c3c(sc2[nH]c(=S)n1Cc1ccco1)CCC3	.	.	.	.
O=C(O)c1ccc(-c2ccc(/C=N/Nc3ccc([N+](=O)[O-])cc3)o2)cc1	51.9	/	.	.
C[C@@H]1CN([C@@H](C)CO)C(=O)c2cccc(NC(=O)NC3CCCCC3)c2O[C@@H]1CN(C)C(=O)NC1CCCCC1	/	.	/	/
CN(C)c1ccc(/C=N\NC(=O)c2csnn2)cc1	41.9	.	.	.
C[C@@H]1CCCCO[C@H](CN(C)C(=O)Nc2cccc3ccccc23)[C@H](C)CN([C@H](C)CO)C(=O)c2cc(NS(=O)(=O)c3cn(C)cn3)ccc2O1	/	.	/	/
CO[C@H](CN(C)S(=O)(=O)c1ccc(F)cc1)[C@H](C)CN(C(=O)Nc1ccccc1F)[C@@H](C)CO	/	.	/	/
COc1ccc(CNc2oc(COc3ccc(Cl)cc3)nc2C#N)cc1	.	.	.	.
O=C(O)c1cccc(-c2ccc(/C=N/Nc3ccc([N+](=O)[O-])cc3)o2)c1	33.3	.	.	.
N#Cc1cnc(Nc2nc3ccccc3o2)nc1-c1ccccc1	33.3	.	.	.
COc1ccc(NC(=O)CN(C)C(=O)c2cccc(S(=O)(=O)N3CCN(Cc4ccccc4)CC3)c2)cc1	.	.	.	.
CO[C@H]1CN(C)C(=O)c2ccc(NS(C)(=O)=O)cc2OC[C@H](C)N(C(=O)C2CCOCC2)C[C@H]1C	/	.	/	/
CSc1nc2nccc(-c3ccc(-c4ccccc4)cc3)n2n1	.	.	152.6	.
COc1ccccc1NC(=O)N[C@@H]1CC[C@@H](CC(=O)N[C@H](C)c2ccccc2)O[C@@H]1CO	/	.	/	/
COc1ccc(/C=N\NC(=O)c2c(C)nc3ccc(Br)cn23)cc1	42.8	/	.	.
COc1ccc(-c2cc3ccc(OC(C)C(=O)O)cc3oc2=O)cc1 (configuration not stated)	.	.	+	.
Cc1c(OCC(=O)N[C@@H](CSCc2ccccc2)C(=O)O)ccc2c3c(c(=O)oc12)CCC3	.	.	.	.
CCOC(=O)Cn1c(C)c(Br)c(COC)c(C#N)c1=O	.	/	.	.
O=c1[nH]c(=S)n(-c2ccc(F)cc2)c(O)c1/C=N/N1CCOCC1	31.0	.	.	.
COc1ccc(/C=C/C(=O)Nc2ccc(C(N)=O)cc2)cc1OC	53	.	.	.
Cc1ccc(C2C(=O)c3ccccc3C2=O)cc1	.	.	.	.
Cc1ccc(/C=N\Nc2cn[nH]c(=O)c2Cl)cc1	48.0	.	.	.
NS(=O)(=O)c1ccc(-c2ccc(/C=N/Nc3ccc(C(=O)O)cc3)o2)cc1	34.2	.	.	.
SMILES	GDH-TPI counter	BioA inh	Mtb FBA inh	Vc quorum ag
COc1ccc(CNC(=O)c2cccc(S(=O)(=O)N3CCN(C)CC3)c2)cc1	.	/	.	.
COc1ccc(NC(=O)Nc2ccc3c(c2)C(=O)N([C@@H](C)CO)C[C@@H](C)[C@@H](CN(C)S(=O)(=O)c2c(C)noc2C)OCCCC[C@@H](C)O3)cc1	/	.	/	/
C[C@@H](NC(=O)C[C@H]1C=C[C@@H](NC(=O)C2CCOCC2)[C@H](CO)O1)c1ccccc1	/	.	/	/
C[C@H](CO)N1C[C@H](C)[C@H](CN(C)Cc2ccncc2)Oc2ccc(NS(=O)(=O)c3cn(C)cn3)cc2CC1=O	/	.	/	/
CCOC(=O)Nc1ccc2c(CN(C)Cc3ccc(F)cc3)cc(=O)oc2c1	.	.	.	.
COc1cc(C2/C(=C(\O)c3ccc4c(c3)OCCO4)C(=O)C(=O)N2Cc2ccco2)cc(OC)c1OC (configuration not stated)	32.0	.	.	.
OC[C@@H]1[C@@H](c2ccccc2)C(c2ccc(F)cc2)=NN1c1ccccc1	.	.	45.9	.
O=C(Nc1ccc2c(c1)[C@@H]1C[C@H](CC(=O)N3CCOCC3)O[C@H](CO)[C@@H]1O2)c1ccc2c(c1)OCO2	/	.	/	/
COc1ccc(-c2cnc3c(c2)C(=O)N([C@@H](C)CO)C[C@@H](C)[C@@H](CN(C)C(=O)NC2CCCC2)O3)cc1	/	.	/	/
COc1ccc(-c2c(C)c3cc(O)ccc3oc2=O)cc1OC	.	.	.	.
COc1ccc(/C=N/Nc2nc(C(=O)O)cs2)cc1	34	.	.	.
C[C@H]1CN([C@@H](C)CO)C(=O)c2cc(NC(=O)c3ccncc3)ccc2O[C@@H]1CN(C)CC1CCCCC1	/	.	/	/
CCc1ccc(N=C2NC(=O)/C(=C/c3ccc(OCC(=O)O)cc3)S2)cc1	40	.	.	.
COc1cc(C(=O)Nc2ccc(-c3nc4cc(C)ccc4o3)c(O)c2)cc(OC)c1OC	34.3	.	.	.
CN(C)C1=NC(=O)/C(=C\c2ccccc2)S1	31.1	/	.	.
